# Data from PubChem BioAssay (Tox21).
# Several values for one entry are separate records, joined by “and”; a condition that tells them apart may be missing. Equal entries are not always repeated. Results filed as inconclusive are left out. Entries that show only a call come without a potency. Some compounds were tested as several samples or in several runs, with calls that do not always agree. Activity calls are given as the source filed them. Unless noted, calls follow the shape of the dose curve; as a rule, active = well fitted curve in the direction sought with a large enough effect in the repeat runs; inconclusive = weak or mixed curves; inactive = no such curve, though single readings can be large; an effect the other way counts as inactive or inconclusive.
# Key:
# [1] = qHTS assay to identify small molecule antagonists of the retinoid acid receptor (RAR) signaling pathway - cell viability counter screen (AID 1159551); also: nearly all actives have a fitted effect of over 35% in size; also: potency is read from the fitted curve at half-maximal effect
# Outline: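 Measured by luminescent ATP detection, viability reflects C3RL4 cells treated 6 h at 37 C with test chemicals in the presence of 1 uM (final) retinol.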
# [2] = qHTS assay to identify small molecule antagonists of the estrogen related receptor (ERR) signaling pathway from Tox21 library - cell viability counter screen (AID 1224834); also: nearly all actives have a fitted effect of over 30% in size; also: potency is read from the fitted curve at half-maximal effect
# Outline: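 Seeded ERR cells were rested 6 h at 37 C/5% CO2 before compounds, positive and negative controls or DMSO were added. Incubation continued for 17.5 h, and viability was then quantified by CellTiter-Fluor fluorescence.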
# [3] = qHTS assay to identify small molecule agonists of the retinoic acid receptor (RAR) signaling pathway (AID 1159553); details: C3RL4 RARE luciferase reporter, agonist, 6 h; activation: at 73.3 µM (top of the series) unless noted; also: potency is read from the fitted curve at half-maximal effect
# Outline: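 6 hr compound exposure (DMSO vehicle) of overnight-plated C3RL4 RARE-luc cells at 37 C; luminescence quantified after 30 min RT with luciferase reagent.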
# [4] = target: Luciferin 4-monooxygenase (Photinus pyralis) (UniProt P08659); assay: qHTS assay to identify small molecule inhibitors of firefly luciferase (AID 1224835); also: nearly all actives have a fitted effect of over 25% in size; also: potency is read from the fitted curve at half-maximal effect
# Luciferin 4-monooxygenase (Photinus pyralis), sequence (P08659 whole entry, looked up): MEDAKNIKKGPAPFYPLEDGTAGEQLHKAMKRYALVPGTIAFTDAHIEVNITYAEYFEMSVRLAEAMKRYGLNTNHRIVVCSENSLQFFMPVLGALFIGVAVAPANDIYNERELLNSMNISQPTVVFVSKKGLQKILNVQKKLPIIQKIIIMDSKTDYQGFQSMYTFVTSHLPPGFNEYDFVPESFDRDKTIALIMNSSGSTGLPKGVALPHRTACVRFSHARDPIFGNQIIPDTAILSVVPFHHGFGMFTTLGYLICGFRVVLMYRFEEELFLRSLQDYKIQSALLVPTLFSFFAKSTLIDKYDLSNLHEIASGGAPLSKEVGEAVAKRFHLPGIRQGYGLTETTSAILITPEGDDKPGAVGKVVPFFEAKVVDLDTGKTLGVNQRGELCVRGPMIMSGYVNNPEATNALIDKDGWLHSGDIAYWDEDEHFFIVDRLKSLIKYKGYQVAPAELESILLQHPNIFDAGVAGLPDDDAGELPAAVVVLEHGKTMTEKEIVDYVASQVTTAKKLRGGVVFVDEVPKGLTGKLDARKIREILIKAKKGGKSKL
# Outline: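 Biochemical qHTS: compounds run as interplate titrations against purified firefly enzyme, with D-luciferin and ATP each at its KM concentration. Light output recorded by CCD imaging.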
# [5] = qHTS assay to identify small molecule antagonists of the estrogen related receptor (ERR) signaling pathway (AID 1224819;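 also: luminescence from an ERR-driven luciferase reporter measured with One-Glo reagent; nearly all actives have a fitted effect of over 50% in size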)
# Outline: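 Compounds dissolved in DMSO were pin-transferred onto ERR cells that had been plated 6 h earlier, and cells were then incubated 18 h at 37 C; signal was luciferase luminescence via One-Glo.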
# [6] = qHTS assay to identify small molecule agonists of the estrogen related receptor (ERR) signaling pathway (AID 1224820)
# Outline: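 Luminescence readout (One-Glo, 30 min RT) from NTP-supplied ERR cell line exposed to compounds for 18 h at 37 C. Cells seeded 2,000 per well and pre-incubated 6 h before pin-tool compound transfer.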
# [7] = test system: estrogen-related receptor alpha (ERRalpha) with PGC-1alpha coactivator, human; assay: qHTS assay to identify small molecule antagonists of the estrogen related receptor signaling pathway with the pleiotropic PPARgamma coactivator (PGC) (AID 1224821; calls by dose curve;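 also: lower luminescence signal means antagonism of PGC/ERR signalling; nearly all actives have a fitted effect of over 50% in size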)
# Outline: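 PGC/ERR reporter cells; 6 h pre-incubation 37 C/5% CO2; pin-tool compound in DMSO, 18 h 37 C; One-Glo added, 30 min RT; luminescence read. qHTS antagonist mode.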
# [8] = qHTS assay to identify small molecule antagonists of the estrogen related receptor signaling pathway with the pleiotropic PPARgamma coactivator (PGC) cell viability counter screen (AID 1224822)
# Outline: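 Counter screen for cell viability: PGC/ERR cells, 6 h pre-incubation after plating, 17.5 h compound exposure at 37 C, fluorescence from CellTiter-Fluor after 30 min.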
# [9] = qHTS assay to identify small molecule agonists of the estrogen related receptor signaling pathway with the pleiotropic PPARgamma coactivator (PGC) (AID 1224823)
# Outline: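 Luminescence readout (One-Glo, 30 min RT) from PGC/ERR cell line treated 18 h at 37 C with pin-tool-delivered DMSO compound solutions; cells plated 6 h before dosing. Quantitative HTS format.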
structure (smiles),measurement,setting,value
CCCC1CCC(=O)CC1,Potency,[1],inactive
same,Potency,[2],inactive
Cc1ccc(C(=O)O)cc1,Potency,[1],inactive
same,Potency,[3],inactive
same,Potency,[2],inactive
same,Potency,[4],inactive
CCCCN(CCCC)CC(O)c1cc(Cl)cc2c1-c1ccc(Cl)cc1/C2=C/c1ccc(Cl)cc1 (configuration not stated),Potency,[1],inactive
same,Potency,[5],inactive
same,outcome,[6],inactive
same,Potency,[7],inactive
same,Potency,[8],inactive
same,outcome,[9],inactive
same,Potency,[2],26.6 µM (active)
same,Potency,[4],inactive
CCC(C)n1ncn(-c2ccc(N3CCN(c4ccc(OC[C@H]5CO[C@](Cn6cncn6)(c6ccc(Cl)cc6Cl)O5)cc4)CC3)cc2)c1=O (some centres not stated),Potency,[1],inactive
same,Potency,[3],inactive
same,Potency,[2],3.76 µM (active)
same,Potency,[4],inactive
CCC(C)(CCC(C)C)C(=O)[O][Sn]([CH3])([CH3])[O]C(=O)C(C)(CC)CCC(C)C (configuration not stated),Potency,[1],inactive
same,Potency,[2],inactive
CC(C)NC[C@@H](O)COc1ccc(CC(N)=O)cc1,Potency,[1],inactive
same,Potency,[3],inactive
same,Potency,[2],inactive
same,Potency,[4],inactive
O=C(O)CN(CCN(CC(=O)O)CC(=O)O)CC(=O)O,"activity change, negative = cytotoxicity",[1],1.05% [at 3.27 µM] (inactive)
same,"viability change, negative = cytotoxic",[2],1.59% [at 3.27 µM] (inactive)
CC(C(=O)O)c1ccc2c(c1)[nH]c1ccc(Cl)cc12 (configuration not stated),Potency,[1],inactive
same,Potency,[3],inactive
same,Potency,[2],inactive
same,Potency,[4],34.7 µM (active)
ClCCl,Potency,[1],inactive
same,Potency,[3],inactive
same,Potency,[4],inactive
OC[C@H]1O[C@H](O[C@H]2O[C@H](CO)[C@@H](O)[C@H](O)[C@H]2O)[C@H](O)[C@@H](O)[C@@H]1O,Potency,[1],inactive
same,Potency,[3],inactive
same,Potency,[2],inactive
same,Potency,[4],inactive
CCCCCCCCCCCCCC[N+](C)(C)C,Potency,[1],61.1 µM (active) and inactive
same,Potency,[3],inactive
same,Potency,[2],29.6 µM (active) and 15.3 µM (active)
same,Potency,[4],68.6 µM (active)
CCOc1ccc2ccccc2c1C(=O)N[C@@H]1C(=O)N2[C@@H]1SC(C)(C)[C@@H]2C(=O)O,Potency,[1],inactive
same,Potency,[3],inactive
same,Potency,[2],inactive
same,Potency,[4],inactive
c1ccc(SSc2ccccc2)cc1,Potency,[1],inactive
same,Potency,[2],inactive
O=C(O)Cc1ccccc1Nc1c(Cl)cccc1Cl,Potency,[1],inactive
same,Potency,[8],inactive
same,Potency,[2],inactive
same,Potency,[4],inactive
Cc1c(C)c2c(c(C)c1OC(=O)c1cccnc1)CC[C@@](C)(CCC[C@H](C)CCC[C@H](C)CCCC(C)C)O2,Potency,[1],inactive
same,Potency,[3],inactive
same,Potency,[2],inactive
same,Potency,[4],inactive
Cc1c(N)cccc1C(F)(F)F,Potency,[1],inactive
same,Potency,[3],inactive
same,Potency,[2],inactive
same,Potency,[4],inactive
CC(C)(C)NSc1nc2ccccc2s1,Potency,[1],inactive
same,activation,[3],7.05% [at 94.8 µM] (active)
same,Potency,[2],inactive
same,Potency,[4],18.1 µM (active)
CCCNCCC,Potency,[1],inactive
same,Potency,[3],inactive
same,Potency,[2],inactive
same,Potency,[4],inactive
O=c1c(O)c(-c2ccc(O)cc2O)oc2cc(O)cc(O)c12,Potency,[1],inactive
same,Potency,[8],inactive
COc1c(C)c2c(c(O)c1C/C=C(\C)CCC(=O)OCCN1CCOCC1)C(=O)OC2,Potency,[1],inactive
same,Potency,[3],inactive
same,Potency,[4],inactive
C[C@H]1NCc2cc(-c3ccc4c(=O)c(C(=O)O)cn(C5CC5)c4c3OC(F)F)ccc21,"activity change, negative = cytotoxicity",[1],0.739% [at 19 µM] (inactive)
same,Potency,[3],inactive
same,"viability change, negative = cytotoxic",[2],-0.362% [at 19 µM] (inactive)
same,"activity change, negative = inhibition",[4],-0.0227% [at 23.6 µM] (inactive)
O=C(Nc1ccc2c(O)c(N=Nc3ccc(N=Nc4ccc(S(=O)(=O)O)cc4)cc3)c(S(=O)(=O)O)cc2c1)c1ccccc1,Potency,[1],24.3 µM (active)
same,Potency,[3],inactive
same,Potency,[2],24.3 µM (active)
same,Potency,[4],35.6 µM (active)
CCN(CC)c1ccc2c(-c3ccc(S(=O)(=O)O)cc3S(=O)(=O)[O-])c3ccc(=[N+](CC)CC)cc-3oc2c1,Potency,[1],31.6 µM (active)
same,Potency,[3],inactive
same,Potency,[2],22.4 µM (active)
same,Potency,[4],26 µM (active)
CCC(=O)C(=O)CC,Potency,[1],inactive
same,Potency,[3],inactive
same,Potency,[2],inactive
same,Potency,[4],inactive
CCOC(=O)c1ccc(C2CCC(NC[C@H](O)COc3ccc(O)c(NS(C)(=O)=O)c3)CC2)cc1 (some centres not stated),Potency,[1],inactive
same,Potency,[3],inactive
same,Potency,[2],63.3 µM (active)
same,Potency,[4],inactive
CCCCCCCCCCCCCCCC[N+](C)(C)CC,Potency,[1],61.3 µM (active)
same,Potency,[2],30.7 µM (active) and 23.7 µM (active)
COc1ccc(-c2coc3cc(O)ccc3c2=O)cc1,Potency,[1],inactive
same,Potency,[3],0.486 µM (active)
same,Potency,[4],2 µM (active)
OCCN1CCN(CCCN2c3ccccc3Sc3ccc(C(F)(F)F)cc32)CC1,Potency,[1],inactive
same,outcome,[6],inactive
same,Potency,[7],inactive
CN1CCCCC1CCN1c2ccccc2Sc2ccc(S(C)=O)cc21 (configuration not stated),Potency,[1],inactive
same,Potency,[3],inactive
same,Potency,[4],inactive
CCc1ccc(Br)cc1,Potency,[1],inactive
same,Potency,[2],inactive
CC(C)(C)CC(C)(C)c1ccc(Nc2ccc(C(C)(C)CC(C)(C)C)cc2)cc1,"activity change, negative = cytotoxicity",[1],0.648% [at 8.39 µM] (inactive)
same,"viability change, negative = cytotoxic",[2],0.525% [at 8.39 µM] (inactive)
COCCOc1cc2cc(C(=O)NC3CCN(C(C)C)CC3)n(CC(=O)Nc3ccc(Cl)cn3)c2cn1,Potency,[1],inactive
same,Potency,[2],inactive
C=CC(=O)OCCOC(=O)C=C,Potency,[1],inactive
same,Potency,[3],inactive
same,Potency,[4],inactive
CC(=O)CC(=O)Nc1ccc(S(=O)(=O)O)cc1,Potency,[1],inactive
same,Potency,[2],inactive
same,Potency,[4],inactive
c1ccc(C(O[C@@H]2CCCN(CCc3ccc4c(c3)OCO4)C2)c2ccccc2)cc1,Potency,[1],inactive
same,Potency,[4],inactive
